NIH3T3 tox: NIH 3T3 cell cytotoxicity. NIH 3T3 viability, CellTiter-Glo ATP luminescence, 48-72 h. Potency, µM (top dose mostly 96.7 µM), actives largely listed as inhibitors. 4.3% of 94,000 active. AID 1345082; also: nearly all actives have a fitted effect of over 55% in size
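Viability of NIH 3T3 cells after 48 or 72 hr compound treatment at 37 °C was assessed by CellTiter-Glo, with luminescence imaged following a 10 min room-temperature step.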
hNpr1 antagonist: human Npr1 receptor antagonism. Potency, µM (top dose mostly 46.3 µM), actives largely listed as inhibitors. HEK293 hNpr1 GloSensor cGMP, ANP-stimulated luminescence. 1.6% of 76,000 active; calls by dose curve; also: nearly all actives have a fitted effect of over 60% in size
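HEK293 cells stably expressing human Npr1 and cGMP GloSensor pGS-40F, loaded 2 h with 2% GloSensor reagent, given compound 30 min at room temperature. Luminescence read before and 20 min after 0.1 nM hNppA.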
GPT2 inhibitor: inhibitors of human GPT2 alanine aminotransferase | Recombinant GPT2, coupled pyruvate oxidase/HRP Amplex Red fluorescence | Potency, µM (highest dose often 57.7 µM), hits mostly inhibitors | AID 1671188 | 0.25% of 100,000 active; also: nearly all actives have a fitted effect of over 60% in size
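Fluorescence of coupled pyruvate oxidase/HRP/Amplex Red system (50uM Amplex, 30 min, dark) reports pyruvate formed by GPT2. Enzyme reaction: 10ng/uL GPT2, 2mM L-alanine, 250uM a-KG, 30 min room temperature, pH 7.5; 50uM AOA control.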
HEK cytotox: cytotoxic compounds in HEK 293 cells; HEK 293 viability, ATP luminescence (CellTiter-Glo), 48-72 h; Potency, µM (doses to about 115 µM), most hits filed as inhibitors; 6.6% of 94,000 active; AID 1345083; also: nearly all actives have a fitted effect of over 60% in size
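Viability of HEK 293 cells, plated at 250 cells/well, was judged by cellular ATP after compound treatment for 48 or 72 hr. Luminescence was imaged 10 min after CellTiter-Glo addition at room temperature.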
Luciferase inh: Photinus pyralis luciferase inhibition. purified P. pyralis luciferase, luminescence, biochemical. Potency, µM (series often up to 115 µM), most hits filed as inhibitors. 2.5% of 76,000 active; also: nearly all actives have a fitted effect of over 65% in size
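FLuc 10nM, D-luciferin 10uM, ATP 10uM, Mg acetate 10mM, Tris acetate pH 7.5, Tween/BSA; cpd qHTS; enzyme added last; CCD luminescence.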
GPT2 inh cnf: human alanine aminotransferase 2 inhibition, confirmatory | shares compounds with GPT2 inhibitor | Potency, µM, hits mostly inhibitors | 90% of 95 active | GPT2 enzyme, coupled Amplex Red pyruvate fluorescence
Hits are given with their value; . = inactive; ? = inconclusive; / = no result given. In the library only some 10% were active in any assay of this set; here they are far more common. Unless noted, calls follow the shape of the dose curve; as a rule, active = well fitted curve in the direction sought with a large enough effect; inconclusive = small, poorly fitted or top-dose-only effect, or another doubt; inactive = no such curve, though single readings can be large; an effect the other way counts as inactive or inconclusive.

SMILES	NIH3T3 tox	hNpr1 antagonist	GPT2 inhibitor	HEK cytotox	Luciferase inh	GPT2 inh cnf
COc1ccc(NC(=O)Cn2ccn3nc4c(c3c2=O)CC(C)CC4)cc1Cl (configuration not stated)	.	.	.	.	.	/
COc1ccc(N2CCN(C3CCCN(Cc4cc(=O)[nH]c(=O)[nH]4)C3)CC2)cc1 (configuration not stated)	.	.	?	.	.	6.9
CC(=O)Nc1ccc(-c2c(C3CC3)nn(-c3cccc(C)c3)c2OC(C)=O)cc1	.	.	?	.	.	9.7
COc1ccc(-c2noc([C@@H](C)NC(=O)c3nc4ccccc4s3)c2C(=O)O)cc1	.	.	?	?	?	/
O=C(c1cccc(Br)c1)N1CCN(c2ccnc3ccnn23)CC1	?	/	.	?	/	/
Cc1cc2c(s1)Nc1ccccc1N=C2N1CCN(C)CC1	/	/	?	/	/	8.6
COc1ccc(NC2CCCN(C(=O)C(=O)CC(C)C)C2)cc1OC (configuration not stated)	.	.	22µM	.	.	3.4
O=C(Cc1c[nH]c2ncc(-c3ccccc3)cc12)N1CC[S+](=O)([O-])CC1	?	.	.	.	?	/
CNC(=O)c1cc(Nc2cccc(N(C)C)c2)cc2c1OCCN2Cc1cccnc1	?	.	?	?	.	3.5
CCC(=O)N1CCc2sc(C(=O)NC3CCN(Cc4ccccc4)CC3)cc2C1	.	.	.	?	.	/
Cc1cnc(CC2CCCN(Cc3ccc(C#N)cc3)C2)n1C(C)C (configuration not stated)	.	.	.	?	.	/
